The record followed here is PubChem BioAssay.

Calls of active or inactive are those of the source. Unless noted, no rule for the calls is given here.

The nature of test [1]: liver-stage malaria parasite load reduction – cell-based, known kinase inhibitor set, luminescence, hepatoma host viability (AID 624392).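 Also: infected cells incubated roughly two days before readout.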 To be noted: Plasmodium liver stage in hepatoma cells, luciferase luminescence, concentration not given here; liver cell % of control: measured here: host liver cell viability; parasite % of control: stronger effect = lower value.
The nature of test [2]: altered dexamethasone sensitivity, NF-kB reporter, cell-based, luciferase, IL-1B stimulus (AID 624486).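 As to percent of negative control (+Dex): 100% = mean signal of vehicle control wells on the plate.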 As to conditions: IL-1B + dexamethasone, luminescence; percent of negative control (+Dex): actives lie on both sides, concentration not given here; z-score: measured here: IL-1B alone, no Dex.
Test [3] is described as follows: inducers of IRF3 signaling, differentiated THP-1 – cell-based, PMA-stimulated THP-1, luminescence (AID 1053176). As to conditions: PMA-differentiated THP-1, IRF3 reporter luminescence; stronger effect = higher value.
The nature of test [4]: C. elegans survival during P. aeruginosa infection – whole organism (AID 651566).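 Also: tested at 14 µM; sign flipped so higher z means a lower ratio.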 As to conditions: C. elegans killed by P. aeruginosa, survival ratio.
Test [5] can be described thus: pro-inflammatory signaling induction in mouse macrophages – cell-based, murine, luminescence (AID 652131). As to conditions: murine macrophage pro-inflammatory reporter, stronger effect = higher value.
Test [6] is described as follows: MELAS cybrid and Rieske KO viability enhancers – cell-based, MELAS cybrids, Rieske KO mouse fibroblasts, CellTiter-Glo, primary screen (AID 1508586;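 active = mean z-score across replicates of 1.96 or higher in either the MELAS or the Rieske mutant cell line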;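 also: z relative to plate mean and SD of compound and empty wells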). To be noted: low glucose. Background: In ATP-based viability assays light output follows the ATP content of the culture.
Test [7] can be described thus: Wnt pathway potentiators raising nuclear beta-catenin – imaging, WNT3A-conditioned medium, mouse C2C12, NPC library, primary screen (AID 1117326; in the data active = nuclear beta-catenin stimulation mostly above about 4.2%, no sharp cut-off; inactive = mostly below about 10%). As to conditions: stronger effect = higher value.
Test [8] is described as follows: stimulators of insulin release from INS-1E, primary screen, cell-based, 5 mM glucose, NPC library (AID 1117329;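 active = compound raises insulin release from rat beta cells at 5 mM glucose, no numeric limit stated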). As to conditions: rat INS-1E insulin secretion, at 10 µM, stronger effect = higher value.
The nature of test [9]: growth inhibition of GSK3B-pretreated HCT116 cells – cell-based, CellTiter-Glo, 0.2 to 20 µM (AID 1117336;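 active = compounds lowering colon cancer cell viability after pretreatment blocking the GSK3B kinase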). To be noted: HCT116 viability after GSK3B inhibitor, at 20 µM, stronger effect = higher value.
Test [10] is described as follows: inhibition of endothelial tube formation, primary screen, imaging, VEGF stimulated, CD31 staining, tube area, NPC library (AID 1117340;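 active = compound that reduces growth-factor-driven endothelial tube area in a mixed cell culture, no cutoff stated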). As to conditions: VEGF-stimulated ADSC/ECFC co-culture, at 10 µM, stronger effect = higher value.
Test [11] can be described thus: GLP1 release stimulators, primary, NCI-H716, NPC library (AID 1117341;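 active = compound raises GLP1 secretion from the human gut endocrine cells, with no numeric limit stated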). To be noted: NCI-H716 cells, at 10 µM, stronger effect = higher value.
Test [12] is described as follows: HCT116 colon cancer cell growth inhibition, primary screen, CellTiter-Glo luminescence, NPC library (AID 1117342;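 active = compounds that lower survival of HCT116 colon cancer cells in the luminescence readout, no numeric limit stated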). As to conditions: at 20 µM (top of the series).
The nature of test [13]: reduced SW480 viability measured with CellTiter-Glo, NPC library, primary (AID 1117343;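 active = compounds that lower viability of the colon cancer cells in the luminescence readout, with no numeric limit stated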). To be noted: CellTiter-Glo luminescence; at 20 µM (top of the series).
Test [14] is described as follows: NPC library primary testing for decreased DLD-1 cell viability via CellTiter-Glo (AID 1117346;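 active = compounds that lower survival of DLD-1 colon cancer cells in the luminescence readout, no cutoff given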). To be noted: DLD-1 viability, CellTiter-Glo luminescence; at 20 µM (top of the series).
The mark [15] stands for this setting: MELAS cybrid survival, CellTiter-Glo 48 h, stronger effect = higher value.
The mark [16] stands for this setting: Rieske KO mouse fibroblast survival, CellTiter-Glo 72 h.

On to `Cc1[nH]nc2c1N=C(c1ccccc1Cl)c1cc([N+](=O)[O-])ccc1N2`, for which, in test [1], the liver cell % of control came out at 92.3% and the parasite % of control was 32.5% (inactive). In [2], the percent of negative control (+Dex) is 104% (inactive) and the z-score is -1.15. Moreover, the fraction signal in test [3] is -0.0135 (inactive).

Molecule `O=C1NC(=O)C(c2ccccc2)=C1Nc1ccccc1` gave a liver cell % of control in test [1] of 106%. The parasite % of control in test [1] is 119% (inactive). In addition, the percent of negative control (+Dex) in test [2] is 99.5% (inactive). The z-score in test [2] was 0.395; in test [4] it was 0.425 (inactive); in test [5] it was -0.099 (inactive); in test [6] (setting [15]), -0.614 (inactive); in test [6] (setting [16]) it was -0.425. Further, the fraction signal in [3] is -0.014 (inactive).

With `CCOC(=O)N1CCC(n2c(=O)[nH]c3cc(Cl)ccc32)CC1`, the nuclear beta-catenin stimulation was -2.8% (inactive) in test [7] (at 10 µM) and -0.2% in test [7] (stimulation, at 2 µM). Moreover, the insulin secretion stimulation in test [8] was -5.2% (inactive). Further, the viability decrease in [9] was 15.6% (inactive). For the same molecule, the tube area decrease in [10] is 14.4% (inactive). For the same molecule, the GLP1 secretion stimulation in test [11] is -8.8% (inactive). Besides, the inhibition of viability in test [12] was 49.4% (inactive). Also, the viability decrease (inhibition) in test [13] was 19.8% (inactive); in [14], 0.5% (inactive).

With `C[C@@H](Oc1cc(-n2cnc3ccc(OC4CCN(C)CC4)cc32)sc1C(N)=O)c1ccccc1Cl`, in [1], the liver cell % of control is 70.4%. Further, the parasite % of control in [1] was 183% (inactive). Also, the percent of negative control (+Dex) in [2] is 73% (inactive). The z-score was -2.66 in [2]; -0.3 (inactive) in [4]; -1.72 (inactive) in [5]; -0.022 (inactive) in test [6] (setting [15]); -0.0227 in [6] (setting [16]). In [3], the fraction signal was -0.008 (inactive).

In the case of `CC(C)C[C@@H]1[C@H](c2ccccc2)OC(=O)N1CCCN1CCCCCC1`, the nuclear beta-catenin stimulation was 1.3% (inactive) in [7] (at 10 µM) and 1.6% in test [7] (stimulation, at 2 µM). In addition, the insulin secretion stimulation in test [8] is 15% (inactive). Also, the viability decrease in test [9] is 21.1% (inactive). In test [10], the tube area decrease is 8% (inactive). Besides, in [11], the GLP1 secretion stimulation is 5.9% (inactive). Moreover, the inhibition of viability in [12] is 56.3% (active). Moreover, the viability decrease (inhibition) in test [13] is 19.9% (inactive); in test [14] it was 18.3% (inactive).

In the case of `Fc1ccc(-c2ncn(C3CCNCC3)c2-c2ccnc(Oc3cccc(F)c3)n2)cc1`, the liver cell % of control in test [1] turned out to be 80.2%. Also, in test [1], the parasite % of control was 175% (inactive). In addition, the percent of negative control (+Dex) in [2] is 111% (inactive). The z-score in test [2] is 0.615; in [4], -0.555 (inactive); in [5], -0.299 (inactive); in test [6] (setting [15]), -0.13 (inactive); in [6] (setting [16]) it was -0.344. In addition, the fraction signal in test [3] was -0.0075 (inactive).

Consider `CCS(=O)(=O)c1ccc(OC)c(Nc2ncc(-c3cccc(F)c3)o2)c1`, for which the liver cell % of control in test [1] was found to be 140%. Also, the parasite % of control in [1] was 19.6% (inactive). Also, the percent of negative control (+Dex) in test [2] was 84.5% (inactive). Besides, the z-score in test [2] was -0.335; in test [4] it was -0.615 (inactive); in test [5], -0.303 (inactive); in test [6] (setting [15]), 1.69 (inactive); in test [6] (setting [16]) it was -0.478. Further, in test [3], the fraction signal was -0.0005 (inactive).

Consider `Cc1cccc(Oc2nccc(-c3c(-c4ccc(F)cc4)ncn3C3CCNCC3)n2)c1C`, for which the liver cell % of control in [1] was 58.8%. The parasite % of control in test [1] is 99.5% (inactive). Moreover, the percent of negative control (+Dex) in test [2] is 104% (inactive). Besides, the z-score in test [2] was 0.6; in test [4], -0.775 (inactive); in [5], 8.3 (active); in test [6] (setting [15]), -0.134 (inactive); in test [6] (setting [16]) it was -0.269. For the same molecule, in test [3], the fraction signal was -0.0055 (inactive).

`COc1cc(Nc2ncc(-c3ccccc3)o2)cc(OC)c1OC` displayed a liver cell % of control in test [1] of 152%. In test [1], the parasite % of control was 18.6% (inactive). In addition, in [2], the percent of negative control (+Dex) was 93.5% (inactive). Besides, the z-score in [2] was 0.42; in [4], 1.53 (inactive); in test [5], -0.164 (inactive); in test [6] (setting [15]) it was 1.37 (inactive); in test [6] (setting [16]), -0.275. Further, the fraction signal in [3] was -0.0025 (inactive).
